Experimental data from the supplement of paper PMC11732987, “Enantioselective OTUD7B fragment discovery through chemoproteomics screening and high-throughput optimisation” (Communications Chemistry, 2025).

Columns and labels:
Test in all cases: log2 ratio of Biotin-Ahx-Ub-VS probe labelling (fragment/DMSO); higher = less target engagement (more negative = stronger competition), active = hit call of the paper (q ≤ 0.05, log2 ratio ≤ -1)
Conditions in all cases: compound concentration: 200 uM; treatment time: 3 h
ALG13 = target: T1, ALG13 (UniProt Q9NP73)
T1 sequence (whole entry): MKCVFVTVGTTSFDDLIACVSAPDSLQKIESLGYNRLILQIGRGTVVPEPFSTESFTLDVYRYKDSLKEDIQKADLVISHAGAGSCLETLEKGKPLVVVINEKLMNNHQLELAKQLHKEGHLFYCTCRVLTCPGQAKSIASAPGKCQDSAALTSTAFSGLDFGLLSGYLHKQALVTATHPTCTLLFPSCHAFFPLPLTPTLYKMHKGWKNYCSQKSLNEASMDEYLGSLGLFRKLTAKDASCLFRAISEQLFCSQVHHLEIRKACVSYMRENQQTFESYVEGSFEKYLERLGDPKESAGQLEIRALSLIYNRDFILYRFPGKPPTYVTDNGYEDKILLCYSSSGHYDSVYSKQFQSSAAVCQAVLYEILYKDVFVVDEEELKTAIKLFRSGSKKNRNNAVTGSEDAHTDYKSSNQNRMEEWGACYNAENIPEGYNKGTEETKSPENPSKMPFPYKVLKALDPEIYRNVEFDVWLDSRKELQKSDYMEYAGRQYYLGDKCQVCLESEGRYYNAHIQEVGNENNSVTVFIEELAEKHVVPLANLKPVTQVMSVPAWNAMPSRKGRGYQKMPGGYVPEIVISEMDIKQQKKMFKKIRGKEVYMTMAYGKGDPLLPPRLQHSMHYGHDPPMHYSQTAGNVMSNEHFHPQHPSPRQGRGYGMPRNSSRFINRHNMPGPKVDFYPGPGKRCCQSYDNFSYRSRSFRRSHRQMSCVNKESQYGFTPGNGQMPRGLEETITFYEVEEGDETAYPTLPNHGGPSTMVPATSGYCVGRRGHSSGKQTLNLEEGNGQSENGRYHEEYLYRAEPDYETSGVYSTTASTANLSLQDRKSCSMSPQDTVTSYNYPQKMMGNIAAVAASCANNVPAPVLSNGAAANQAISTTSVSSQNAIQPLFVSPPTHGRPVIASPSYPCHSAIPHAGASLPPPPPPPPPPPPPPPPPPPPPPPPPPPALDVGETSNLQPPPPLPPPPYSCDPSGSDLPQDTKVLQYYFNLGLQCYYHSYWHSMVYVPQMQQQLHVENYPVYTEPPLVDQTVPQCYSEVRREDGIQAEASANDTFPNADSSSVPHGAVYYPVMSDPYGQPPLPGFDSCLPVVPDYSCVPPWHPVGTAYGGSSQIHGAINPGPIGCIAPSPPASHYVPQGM
In short: (§1)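 HEK293T lysate (495 µg per sample, in Tris/CHAPS/IGEPAL buffer with protease inhibitors) was exposed in triplicate for 3 h to fragment at 200 µM or to vehicle, then to Biotin-Ahx-Ub-VS at 0.5 µM final for 1 h. Labelled DUBs were enriched on NeutrAvidin, digested with LysC and trypsin, and analysed by diaPASEF LC-MS/MS. Spectronaut label-free quantities were normalised to the global median, and values are average log2 ratios of fragment over vehicle from an unpaired t-test. Only proteins with ≥2 unique peptides were used.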

ATXN3 = ATXN3 (UniProt P54252)
ATXN3, sequence (P54252 whole entry): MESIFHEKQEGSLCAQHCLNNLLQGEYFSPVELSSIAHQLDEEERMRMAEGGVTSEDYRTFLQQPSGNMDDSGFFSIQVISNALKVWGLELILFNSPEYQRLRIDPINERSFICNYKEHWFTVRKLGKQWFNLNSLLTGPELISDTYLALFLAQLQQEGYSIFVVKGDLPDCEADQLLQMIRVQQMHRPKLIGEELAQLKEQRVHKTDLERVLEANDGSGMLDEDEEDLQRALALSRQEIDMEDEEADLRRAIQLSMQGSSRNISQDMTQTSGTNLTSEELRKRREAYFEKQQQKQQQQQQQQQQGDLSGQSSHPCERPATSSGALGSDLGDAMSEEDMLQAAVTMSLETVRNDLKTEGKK
In short: as §1

BAP1 = target: T2, BAP1 (UniProt Q92560)
T2 sequence (whole entry): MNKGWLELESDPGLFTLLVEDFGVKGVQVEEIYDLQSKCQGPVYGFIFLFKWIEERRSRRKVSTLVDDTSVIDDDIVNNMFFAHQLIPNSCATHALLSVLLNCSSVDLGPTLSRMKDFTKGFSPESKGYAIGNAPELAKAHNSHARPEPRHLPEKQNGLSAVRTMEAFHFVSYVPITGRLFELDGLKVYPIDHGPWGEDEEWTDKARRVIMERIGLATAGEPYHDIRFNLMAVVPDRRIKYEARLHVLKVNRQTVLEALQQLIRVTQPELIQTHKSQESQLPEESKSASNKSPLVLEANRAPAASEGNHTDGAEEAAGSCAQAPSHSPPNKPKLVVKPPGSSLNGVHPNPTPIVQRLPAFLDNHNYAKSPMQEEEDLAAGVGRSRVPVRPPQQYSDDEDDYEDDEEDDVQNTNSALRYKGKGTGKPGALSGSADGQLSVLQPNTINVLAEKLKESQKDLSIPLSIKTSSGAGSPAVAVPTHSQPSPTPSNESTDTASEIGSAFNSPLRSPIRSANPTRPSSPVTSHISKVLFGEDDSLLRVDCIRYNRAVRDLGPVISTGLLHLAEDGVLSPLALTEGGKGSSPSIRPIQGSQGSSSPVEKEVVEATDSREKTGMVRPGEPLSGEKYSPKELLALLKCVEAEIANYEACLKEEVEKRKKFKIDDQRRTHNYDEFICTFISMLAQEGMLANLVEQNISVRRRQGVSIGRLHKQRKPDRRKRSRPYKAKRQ
In short: as §1

EIF3F = EIF3F (UniProt O00303)
EIF3F, sequence (O00303 whole entry): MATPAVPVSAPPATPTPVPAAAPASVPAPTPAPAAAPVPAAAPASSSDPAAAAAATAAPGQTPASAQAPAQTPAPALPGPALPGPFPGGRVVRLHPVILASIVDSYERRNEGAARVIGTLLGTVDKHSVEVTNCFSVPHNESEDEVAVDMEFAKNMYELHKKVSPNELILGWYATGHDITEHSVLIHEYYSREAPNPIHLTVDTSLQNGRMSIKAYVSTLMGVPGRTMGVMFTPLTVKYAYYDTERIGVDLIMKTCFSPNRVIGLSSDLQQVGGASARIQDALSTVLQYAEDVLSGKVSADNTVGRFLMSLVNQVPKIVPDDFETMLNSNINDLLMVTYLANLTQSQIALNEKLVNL
In short: as §1

EIF3H = EIF3H (UniProt O15372)
EIF3H, sequence (O15372 whole entry): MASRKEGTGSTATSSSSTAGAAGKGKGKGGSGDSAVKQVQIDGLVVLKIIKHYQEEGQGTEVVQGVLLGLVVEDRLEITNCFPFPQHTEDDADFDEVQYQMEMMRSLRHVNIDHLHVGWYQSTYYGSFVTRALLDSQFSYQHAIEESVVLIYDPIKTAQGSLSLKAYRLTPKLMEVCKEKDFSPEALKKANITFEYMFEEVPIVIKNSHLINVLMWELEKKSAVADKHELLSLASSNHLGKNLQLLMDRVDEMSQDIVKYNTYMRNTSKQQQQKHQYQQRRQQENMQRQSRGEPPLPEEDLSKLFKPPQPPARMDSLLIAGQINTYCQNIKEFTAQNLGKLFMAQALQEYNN
In short: as §1

FAM105A = target: T3, FAM105A (UniProt Q9NUU6)
T3 sequence (whole entry): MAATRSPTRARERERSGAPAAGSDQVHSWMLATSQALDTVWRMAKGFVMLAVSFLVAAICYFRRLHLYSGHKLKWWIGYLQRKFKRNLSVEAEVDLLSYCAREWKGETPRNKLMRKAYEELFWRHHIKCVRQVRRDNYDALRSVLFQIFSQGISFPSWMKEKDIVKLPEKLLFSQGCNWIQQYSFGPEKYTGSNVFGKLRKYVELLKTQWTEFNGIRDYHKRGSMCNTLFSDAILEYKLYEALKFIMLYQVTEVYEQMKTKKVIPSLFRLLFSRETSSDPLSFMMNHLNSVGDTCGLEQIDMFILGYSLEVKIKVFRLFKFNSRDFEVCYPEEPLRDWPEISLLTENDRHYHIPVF
In short: as §1

OTUB1 = OTUB1 (UniProt Q96FW1)
OTUB1, sequence (Q96FW1 whole entry): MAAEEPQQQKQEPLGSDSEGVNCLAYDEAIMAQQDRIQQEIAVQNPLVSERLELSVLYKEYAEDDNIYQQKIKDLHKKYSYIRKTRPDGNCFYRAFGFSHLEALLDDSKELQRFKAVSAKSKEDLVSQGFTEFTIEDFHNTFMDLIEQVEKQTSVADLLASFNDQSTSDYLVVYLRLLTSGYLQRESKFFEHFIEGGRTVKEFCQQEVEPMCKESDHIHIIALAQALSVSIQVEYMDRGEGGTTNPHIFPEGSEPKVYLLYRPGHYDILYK
In short: as §1

OTUD4 = target: T4, OTUD4 (UniProt Q01804)
T4 sequence (whole entry): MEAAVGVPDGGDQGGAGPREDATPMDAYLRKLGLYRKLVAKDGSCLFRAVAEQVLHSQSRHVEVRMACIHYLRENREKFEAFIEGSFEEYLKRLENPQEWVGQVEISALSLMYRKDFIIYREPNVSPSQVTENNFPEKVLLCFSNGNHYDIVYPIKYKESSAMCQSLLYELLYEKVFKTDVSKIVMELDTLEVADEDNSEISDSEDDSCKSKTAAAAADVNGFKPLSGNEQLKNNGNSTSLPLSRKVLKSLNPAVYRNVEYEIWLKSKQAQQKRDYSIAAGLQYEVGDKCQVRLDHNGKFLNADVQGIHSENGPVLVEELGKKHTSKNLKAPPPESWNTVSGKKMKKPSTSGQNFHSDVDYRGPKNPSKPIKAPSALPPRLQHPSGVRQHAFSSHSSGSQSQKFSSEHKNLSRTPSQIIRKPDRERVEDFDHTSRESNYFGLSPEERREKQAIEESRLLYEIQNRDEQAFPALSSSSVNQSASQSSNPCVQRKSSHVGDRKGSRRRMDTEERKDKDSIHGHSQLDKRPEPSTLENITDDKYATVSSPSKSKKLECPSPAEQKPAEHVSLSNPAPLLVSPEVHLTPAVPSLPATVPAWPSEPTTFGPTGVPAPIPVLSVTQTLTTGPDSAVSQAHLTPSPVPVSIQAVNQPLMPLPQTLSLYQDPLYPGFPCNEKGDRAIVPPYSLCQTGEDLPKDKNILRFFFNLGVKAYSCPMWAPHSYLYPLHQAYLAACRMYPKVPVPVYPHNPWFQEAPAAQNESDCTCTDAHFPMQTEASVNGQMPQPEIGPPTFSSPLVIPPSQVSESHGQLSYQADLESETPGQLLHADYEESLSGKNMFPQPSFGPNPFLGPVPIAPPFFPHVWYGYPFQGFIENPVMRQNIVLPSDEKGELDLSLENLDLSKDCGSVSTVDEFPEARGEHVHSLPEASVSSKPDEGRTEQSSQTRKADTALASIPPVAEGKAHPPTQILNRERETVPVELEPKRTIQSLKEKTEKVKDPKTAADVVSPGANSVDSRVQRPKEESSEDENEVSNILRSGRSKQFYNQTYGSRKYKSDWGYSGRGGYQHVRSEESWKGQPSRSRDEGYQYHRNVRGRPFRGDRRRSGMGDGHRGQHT
In short: as §1

OTUD5 = target: T5, OTUD5 (UniProt Q96G74)
T5 sequence (whole entry): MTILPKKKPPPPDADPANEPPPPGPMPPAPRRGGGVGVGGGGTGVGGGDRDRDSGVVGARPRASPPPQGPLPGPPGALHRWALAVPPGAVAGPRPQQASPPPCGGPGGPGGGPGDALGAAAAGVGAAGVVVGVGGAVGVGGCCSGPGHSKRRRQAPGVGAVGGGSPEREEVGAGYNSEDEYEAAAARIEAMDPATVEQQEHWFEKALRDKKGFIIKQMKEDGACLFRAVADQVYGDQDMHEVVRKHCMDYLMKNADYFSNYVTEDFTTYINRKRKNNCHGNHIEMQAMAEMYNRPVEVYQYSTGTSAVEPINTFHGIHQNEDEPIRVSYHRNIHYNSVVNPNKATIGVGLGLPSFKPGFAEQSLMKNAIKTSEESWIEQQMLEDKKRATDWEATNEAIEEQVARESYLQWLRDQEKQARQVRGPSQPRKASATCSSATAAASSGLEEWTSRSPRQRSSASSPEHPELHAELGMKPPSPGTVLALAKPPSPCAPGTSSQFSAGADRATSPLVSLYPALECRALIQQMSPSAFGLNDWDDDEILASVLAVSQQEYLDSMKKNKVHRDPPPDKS
In short: as §1

Measured: log2 ratio of Biotin-Ahx-Ub-VS probe labelling

CC(NC(=O)CCl)c1ccc2[nH]ncc2c1 (centres undefined)
active: BAP1 -3.42
inactive: ALG13 0.186 | ATXN3 -0.431 | EIF3F -0.607 | EIF3H -0.275 | FAM105A -0.234 | OTUB1 -0.374 | OTUD4 -0.637 | OTUD5 -0.509
